From PubChem BioAssay AID743497 (The Scripps Research Institute Molecular Screening Center, 2014)
Unmarked numbers belong to inactive results. Calls of active or inactive are those of the source.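 How the source made its calls: active means IC50 of 10 µM or lower; inactive means IC50 above 10 µM.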

Test: small molecules binding CAG repeat RNA – biochemical, fluorescence, dose response, MedChem round 1, SAR follow-up (AID 743497)
Settings: r(CAG) RNA 1x1 AA loop, TO-PRO-1 displacement fluorescence

Row | SMILES | IC50
1 | O=C(/C=C\c1cn(-c2ccccc2)nc1-c1ccc(F)cc1)Nc1ccc(C(=O)O)cc1 | 2.15 µM (active)
2 | CN(C)C(=O)C1CCN(C(=O)/C=C/c2cn(-c3ccccc3)nc2-c2ccccc2)CC1 | > 29.9 µM
3 | O=C(/C=C/c1cn(-c2ccccc2)nc1-c1ccccc1)NCCO | > 29.9 µM
4 | CCOC(=O)N1CCC(NC(=O)/C=C/c2cn(-c3ccccc3)nc2-c2ccccc2)CC1 | > 29.9 µM
5 | CS(=O)(=O)Nc1cc(NC(=O)/C=C/c2cn(-c3ccccc3)nc2-c2ccccc2)ccc1F | 6.38 µM (active)
6 | CC(=O)NS(=O)(=O)c1ccc(NC(=O)/C=C/c2cn(-c3ccccc3)nc2-c2ccccc2)cc1 | 1.62 µM (active)
7 | Cc1ccc(-c2nn(-c3ccccc3)cc2/C=C/C(=O)Nc2ccc(S(N)(=O)=O)cc2)cc1 | 29.1 µM
8 | COc1ccc(NC(=O)/C=C/c2cn(-c3ccccc3)nc2-c2ccc(OC)cc2)cc1 | > 29.9 µM
9 | CN(C)CCCNC(=O)/C=C/c1cn(-c2ccccc2)nc1-c1ccccc1 | > 29.9 µM
10 | Cc1c(C(=O)Nc2ccc(S(=O)(=O)NCCCN3CCOCC3)cc2)oc2ccc(F)cc12 | > 29.9 µM
11 | COc1ccc(-c2nn(-c3ccccc3)cc2/C=C/C(=O)Nc2ccc(C(=O)O)cc2)cc1 | 1.94 µM (active)
12 | O=C(/C=C/c1cn(-c2ccccc2)nc1-c1ccccc1)NCc1ccccc1 | > 29.9 µM
13 | O=C(/C=C/c1cn(-c2ccccc2)nc1-c1ccc2ccccc2c1)Nc1ccc(C(=O)O)cc1 | 2.18 µM (active)
14 | CCN(c1ccccc1)S(=O)(=O)c1ccc(NC(=O)c2oc3ccc(F)cc3c2C)cc1 | > 29.9 µM
15 | CN1C(=O)/C(=C/c2cn(-c3ccccc3)nc2-c2ccccc2)c2ccccc21 | > 29.9 µM
16 | COC(=O)c1ccc(NC(=O)/C=C/c2cn(CCC#N)nc2-c2ccc(F)cc2)cc1 | > 29.9 µM
17 | CN1CCC(N(C)C(=O)/C=C/c2cn(-c3ccccc3)nc2-c2ccccc2)CC1 | > 29.9 µM
18 | NC(=O)c1cc(NC(=O)/C=C/c2cn(-c3ccccc3)nc2-c2ccc(F)cc2)c(F)cc1F | > 29.9 µM
19 | O=C(/C=C/c1cn(-c2ccccc2)nc1-c1ccccc1)NCCc1c[nH]c2ccccc12 | > 29.9 µM
20 | O=C(/C=C/c1cn(-c2ccccc2)nc1-c1ccccc1)N1CCN(CC(=O)N2CCCC2)CC1 | > 29.9 µM
21 | CNC(=O)Cc1ccc(NC(=O)/C=C/c2cn(-c3ccccc3)nc2-c2ccc(F)cc2)cc1 | > 29.9 µM
22 | Cc1ccc(-c2nn(-c3ccccc3)cc2/C=C/C(=O)Nc2cccc(S(N)(=O)=O)c2)cc1 | > 29.9 µM
23 | NS(=O)(=O)c1ccc(NC(=O)/C=C/c2cn(-c3ccccc3)nc2-c2cccc(Cl)c2)cc1 | > 29.9 µM
24 | CCN(CC)C(=O)/C=C/c1cn(-c2ccccc2)nc1-c1ccccc1 | > 29.9 µM
25 | N#C/C(=C/c1cn(Cc2ccccc2)nc1-c1cccnc1)C(=O)Nc1ccc(C(=O)O)cc1 | 16 µM
26 | Cc1c(C(=O)Nc2ccc(S(=O)(=O)Nc3ncccn3)cc2)oc2ccc(F)cc12 | > 29.9 µM
27 | COc1ccc(-c2nn(-c3ccccc3)cc2/C=C/C(=O)Nc2cccc(NC(C)=O)c2)cc1OC | > 29.9 µM
28 | CCN1CCN(C(=O)/C=C/c2cn(-c3ccccc3)nc2-c2ccccc2)CC1 | > 29.9 µM
29 | Cc1c(C(=O)Nc2ccc(S(=O)(=O)N(C)Cc3ccccc3)cc2)oc2ccc(F)cc12 | > 29.9 µM
30 | O=C(/C=C/c1cn(-c2ccccc2)nc1-c1ccccc1)Nc1cc(S(=O)(=O)N2CCCC2)ccc1Cl | > 29.9 µM
